Source: PubChem (several laboratories)
SMARCA2 act = activators of SMARCA2 function. MG213 cells, MMTV-luciferase reporter, dexamethasone, overnight. activation, % at 9.1 µM. 1% of 370,000 active; in the data active = activation above about 7.8%
FXN GAA850 act = increases GAA850 frataxin promoter reporter activity | HEK293 lucGAA850 FXN promoter luciferase reporter, 24 h; percent of 10 µM SAHA response | activation, % at 6 µM | 0.56% of 360,000 active | AID 540364;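 active = activation above the average of all compounds screened plus 3 SD, cutoff fixed separately per campaign, cut at about 7.5% in these data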
FAS TE block = blocks the thioesterase domain of human fatty acid synthase. 0.67% of 360,000 active. recombinant FAS-TE, OMFH fluorogenic substrate, fluorescence endpoint. P49327. inhibition, % at 15 µM;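 active = compounds whose normalised, plate-corrected inhibition of enzyme fluorescence in the single-dose primary screen is 50% or more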
Target sequence (P49327 whole entry, looked up, the tested form may be a part): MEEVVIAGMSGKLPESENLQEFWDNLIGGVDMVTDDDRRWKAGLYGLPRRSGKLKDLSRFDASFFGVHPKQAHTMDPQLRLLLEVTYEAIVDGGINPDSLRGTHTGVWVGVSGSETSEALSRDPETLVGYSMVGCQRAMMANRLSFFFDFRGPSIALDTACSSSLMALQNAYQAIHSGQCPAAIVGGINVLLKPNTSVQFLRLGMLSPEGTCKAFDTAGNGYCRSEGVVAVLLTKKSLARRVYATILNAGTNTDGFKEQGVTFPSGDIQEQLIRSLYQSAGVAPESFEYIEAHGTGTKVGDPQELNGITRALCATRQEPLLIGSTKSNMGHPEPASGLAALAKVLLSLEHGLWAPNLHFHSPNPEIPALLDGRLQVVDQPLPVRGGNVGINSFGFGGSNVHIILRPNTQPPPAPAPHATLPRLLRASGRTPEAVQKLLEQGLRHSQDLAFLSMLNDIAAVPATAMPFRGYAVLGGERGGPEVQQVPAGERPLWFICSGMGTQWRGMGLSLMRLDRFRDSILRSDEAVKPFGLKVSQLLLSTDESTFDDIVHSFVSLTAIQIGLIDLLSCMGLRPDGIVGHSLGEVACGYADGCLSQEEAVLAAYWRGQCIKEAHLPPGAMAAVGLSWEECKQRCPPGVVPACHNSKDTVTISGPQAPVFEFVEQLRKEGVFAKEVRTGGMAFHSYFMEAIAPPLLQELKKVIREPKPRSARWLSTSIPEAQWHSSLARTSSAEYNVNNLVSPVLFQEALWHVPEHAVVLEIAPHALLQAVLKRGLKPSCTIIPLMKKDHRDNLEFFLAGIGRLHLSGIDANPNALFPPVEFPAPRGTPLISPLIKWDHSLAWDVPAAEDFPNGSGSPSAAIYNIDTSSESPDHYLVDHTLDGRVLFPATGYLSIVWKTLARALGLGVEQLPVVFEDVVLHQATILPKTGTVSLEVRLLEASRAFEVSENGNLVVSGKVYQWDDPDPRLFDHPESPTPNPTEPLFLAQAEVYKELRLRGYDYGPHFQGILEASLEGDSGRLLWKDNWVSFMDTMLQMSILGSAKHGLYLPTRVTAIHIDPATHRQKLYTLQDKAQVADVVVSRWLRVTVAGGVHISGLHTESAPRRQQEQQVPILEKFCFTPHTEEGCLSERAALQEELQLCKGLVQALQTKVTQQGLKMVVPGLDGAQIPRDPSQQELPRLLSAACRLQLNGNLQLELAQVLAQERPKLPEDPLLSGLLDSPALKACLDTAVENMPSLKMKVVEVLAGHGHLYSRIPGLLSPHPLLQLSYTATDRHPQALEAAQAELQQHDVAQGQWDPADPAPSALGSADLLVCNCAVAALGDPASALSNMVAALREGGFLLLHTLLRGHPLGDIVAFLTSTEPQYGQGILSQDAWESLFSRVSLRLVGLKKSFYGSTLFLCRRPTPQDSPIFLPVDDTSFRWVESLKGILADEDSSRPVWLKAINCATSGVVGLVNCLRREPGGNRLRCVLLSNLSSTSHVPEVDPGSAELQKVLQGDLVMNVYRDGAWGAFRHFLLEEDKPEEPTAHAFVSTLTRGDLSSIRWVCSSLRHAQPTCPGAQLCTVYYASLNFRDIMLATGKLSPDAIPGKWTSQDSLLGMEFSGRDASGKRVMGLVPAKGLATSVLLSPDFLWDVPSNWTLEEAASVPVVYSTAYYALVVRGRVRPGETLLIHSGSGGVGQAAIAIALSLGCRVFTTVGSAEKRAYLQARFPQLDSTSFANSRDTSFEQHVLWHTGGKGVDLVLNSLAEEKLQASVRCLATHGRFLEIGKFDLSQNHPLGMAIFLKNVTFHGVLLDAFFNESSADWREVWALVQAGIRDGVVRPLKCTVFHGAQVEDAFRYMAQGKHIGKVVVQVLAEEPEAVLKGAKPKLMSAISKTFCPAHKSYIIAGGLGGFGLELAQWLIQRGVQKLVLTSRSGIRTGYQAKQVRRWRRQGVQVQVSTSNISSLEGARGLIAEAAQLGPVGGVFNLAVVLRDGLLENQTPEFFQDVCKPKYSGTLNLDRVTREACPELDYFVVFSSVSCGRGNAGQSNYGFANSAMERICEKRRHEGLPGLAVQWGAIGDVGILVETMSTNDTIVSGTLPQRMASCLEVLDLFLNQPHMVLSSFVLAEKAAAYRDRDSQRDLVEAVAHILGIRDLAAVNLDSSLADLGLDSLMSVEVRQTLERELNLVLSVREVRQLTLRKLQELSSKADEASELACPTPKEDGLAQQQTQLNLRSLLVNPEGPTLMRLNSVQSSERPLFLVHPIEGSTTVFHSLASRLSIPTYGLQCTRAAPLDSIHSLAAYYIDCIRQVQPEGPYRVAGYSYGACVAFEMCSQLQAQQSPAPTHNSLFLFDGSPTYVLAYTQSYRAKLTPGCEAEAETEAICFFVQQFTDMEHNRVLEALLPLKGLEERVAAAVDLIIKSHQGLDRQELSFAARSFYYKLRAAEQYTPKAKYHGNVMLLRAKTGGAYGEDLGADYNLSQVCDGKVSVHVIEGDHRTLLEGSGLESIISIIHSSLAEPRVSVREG
proKLK7 act = activates the human kallikrein-7 zymogen | purified proKLK7, EDANS-DABCYL substrate fluorescence; 100% is mature enzyme control, 0% vehicle | activation, % at 7 µM | 0.9% of 370,000 active | AID 652039;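 active = activation above the mean of all tested compounds plus 3 SD, computed per campaign excluding outliers beyond control limits, cut at about 13% in these data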
SMARCA2 conf = SMARCA2 activation, confirmation screen. shares compounds with SMARCA2 act. MG213 cells, MMTV-luciferase with dexamethasone, luminescence, overnight; MG213 cells expressing E1A, Rb sequestered; DMSO wells 0%, reference activator 100%. activation, % at 9.1 µM. 30% of 3,500 active. AID 652260;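 active = activation above its plate's cutoff, the mean activation of tested wells plus 3 SD, cut at about 7.9% in these data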
VP16 Luc act = counter-screen for SMARCA2 activators: GAL4-VP16 luciferase reporter activation. shares compounds with SMARCA2 act. HEK293 GAL4-VP16 pG5luc reporter, luciferase luminescence; scaled: DMSO wells 0%, SAHA wells 100%. activation, % at 9.1 µM. 41% of 3,500 active. AID 686939;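 active = activation above the solvent-only control well mean plus 3 SD, averaged across control plates, cut at about 5.2% in these data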
KLK7 act conf = proKLK7 activation, confirmation; activation, % at 7 µM; shares compounds with proKLK7 act; purified proKLK7, EDANS-DABCYL substrate fluorescence; scaled: vehicle 0, mature enzyme 100; 68% of 3,200 active;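 active = activation, as change over the incubation, above the mean of all tested compounds plus 3 SD, cut at about 13% in these data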
EDANS-DABCYL int = counter-screen for kallikrein-7 activators: EDANS-DABCYL optical interference; 80% of 3,200 active; shares compounds with proKLK7 act; activation, % at 7 µM; EDANS-DABCYL substrate fluorescence interference, no enzyme, 4 h; solvent 0%, active enzyme control 100%;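 active = activation above the all-compound mean plus 3 SD, ignoring values outside control-based bounds, cut at about 4.8% in these data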;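 also: value is the 4 h activation minus the activation read at time zero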
Of the large screens only hits and unclear results are named; the others gave an inactive call (follow-up assays come after a bar, where shown). Hits are enriched below; roughly 2.9% of the tested compounds scored in any of these assays.

Fc1ccc(OCc2cc(-c3ccccc3)no2)cc1	none
COCCSc1nnc(NC(=O)c2ccc([N+](=O)[O-])cc2)s1	none
O=C(c1cccn2c(=O)c3ccccc3nc12)N1CCN(Cc2ccc3c(c2)OCO3)CC1	proKLK7 act 15.5 | KLK7 act conf 21.6 | EDANS-DABCYL int 27.9
C[C@H]1CCCCO[C@H](CN(C)C(=O)Nc2ccc(F)cc2)[C@@H](C)CN([C@@H](C)CO)C(=O)c2cc(NC(=O)Nc3ccc4c(c3)OCO4)ccc2O1	none
CC(C)Cn1cnc2c(c1=N)C(c1ccccc1)C1=C(CC(C)(C)CC1=O)O2 (centres undefined)	none
CCOC(=O)CCCNC(=O)COC(=O)[C@@H]1CCCN1S(=O)(=O)c1ccc(Cl)cc1	none
CCN(CC)c1ccc(Nc2cc3n(c(=O)n2)CCc2cc(OC)c(OC)cc2-3)cc1	SMARCA2 act 14, proKLK7 act 21 | SMARCA2 conf 18 | VP16 Luc act inactive | KLK7 act conf 72 | EDANS-DABCYL int 74
CN1CCN(CCCNC(=O)c2ccc3c(c2)N(Cc2ccc(F)cc2)CCS3)CC1	proKLK7 act 76 | KLK7 act conf inactive | EDANS-DABCYL int inactive
CC(=O)c1ccc(/C=C/c2nc3ccccc3n2C)o1	SMARCA2 act 8.8, proKLK7 act 40 | SMARCA2 conf 23 | VP16 Luc act 12 | KLK7 act conf 71 | EDANS-DABCYL int 71
Cc1nn(-c2ccccc2)c(C)c1CCC(=O)O	none
COc1cc(OC)c(C2=NOC(C(=O)N3CCN(C(=O)c4ccco4)CC3)C2)cc1Cl (centres undefined)	none
O=c1c2ccccc2c(C=NC2CCS(=O)(=O)C2)c(O)n1-c1ccccc1 (centres undefined)	proKLK7 act 14 | KLK7 act conf 15 | EDANS-DABCYL int 16
C[C@H](O)C(=O)C1=Nc2c(nc(N)[nH]c2=O)NC1	proKLK7 act 16.4 | KLK7 act conf 28.1 | EDANS-DABCYL int 33.4
CCc1cc(=O)oc2cc(OC(=O)CN3C(=O)NC4(CCCC4)C3=O)ccc12	proKLK7 act 97 | KLK7 act conf 60 | EDANS-DABCYL int 68
CC(C)c1ccc(/C=C2\Oc3c(ccc(O)c3CN3CCN(C)CC3)C2=O)cc1	proKLK7 act 37.9 | KLK7 act conf inactive | EDANS-DABCYL int inactive
CC1CN(CC(=O)Nc2nc(-c3ccc(Cl)cc3)cs2)CC(C)O1 (centres undefined)	proKLK7 act 50 | KLK7 act conf inactive | EDANS-DABCYL int inactive
O=c1c2ccccc2[nH]c2ccccc12	proKLK7 act 17 | KLK7 act conf 17 | EDANS-DABCYL int 24
C#CCOc1c(Cl)cc(C2C3=C(CCCC3=O)N(CC(=O)O)C3=C2C(=O)CCC3)cc1OC	proKLK7 act 16 | KLK7 act conf 72 | EDANS-DABCYL int 80
Cc1cccc(-c2n[nH]c(=S)n2/N=C/c2ccc(C)o2)c1	none
C[C@H](O)[C@@H]1CN2CCc3c([nH]c4ccccc34)[C@@H]2C[C@@H]1N(C)C(=S)NCCc1ccccc1	proKLK7 act 39 (no result: FXN GAA850 act) | KLK7 act conf inactive | EDANS-DABCYL int inactive
Cc1ccccc1CC(=O)OCC(=O)Nc1ccc(C)c(S(=O)(=O)N2CCCCC2)c1	none
CSc1ccccc1NC(=O)c1csc(C)c1	none
COc1cc(/C=C/c2noc(-c3ccccc3O)n2)cc(OC)c1OC	none
O=C(c1cccc(Cl)c1)N1CCC(C(=O)N2CCN(Cc3ccccc3)CC2)CC1	none
CC1(C)CC(=O)c2cc(OCC(=O)NCCCN3CCN(c4ccccc4F)CC3)ccc2O1	proKLK7 act 18.3 | KLK7 act conf 17.2 | EDANS-DABCYL int 21.5
CN1CCCC(OC(=O)/C(C#N)=C/c2ccccc2)C1 (centres undefined)	none
COc1ccc2[nH]c3c(=S)nc[nH]c3c2c1	SMARCA2 act 9.7, proKLK7 act 21 | SMARCA2 conf inactive | VP16 Luc act inactive | KLK7 act conf inactive | EDANS-DABCYL int inactive
O=C(CC(=O)c1ccccc1)Nc1ccccn1	SMARCA2 act 13, proKLK7 act 21 | SMARCA2 conf inactive | VP16 Luc act 9.2 | KLK7 act conf inactive | EDANS-DABCYL int inactive
Cc1ccc2nc(SCC(=O)N3N=C(c4cccs4)CC3c3ccc(F)cc3)nc(=O)n2c1 (centres undefined)	none
COc1ccc(-c2ccc(C#N)c(SCC(=O)NC3CC3)n2)cc1OC	proKLK7 act 17 | KLK7 act conf inactive | EDANS-DABCYL int inactive
COc1ccc(CNC(=O)CCCn2c(=O)c3cccn3c3cccnc32)cc1	none
CCNC(=S)N1CCc2cc(OC)c(OC)cc2C1COc1ccc(OC)cc1 (centres undefined)	none
CC1CCCCN1Cc1c(O)ccc2c(=O)c(-c3ccc(Cl)cc3Cl)coc12 (centres undefined)	none
COc1ccccc1Oc1coc2c(CN(C)C)c(O)ccc2c1=O	proKLK7 act 62 | KLK7 act conf 63 | EDANS-DABCYL int 69
N#C/C(=C(\O)c1ccco1)c1ccccn1	none
COc1ccc(C2(CNC(=O)c3ccc(Br)o3)CCOCC2)cc1	none
CCCCCCN(CCCCCC)C(=O)Cc1c(-c2ccc(F)cc2)[nH]c2ccccc12	none
Cc1ccc(NC(=O)CN(C)C(=O)C(C)OC(=O)c2ccccc2NCCO)cc1 (centres undefined)	proKLK7 act 21 | KLK7 act conf inactive | EDANS-DABCYL int inactive
CCCCNC(=O)c1cc2c(=O)n3cccc(C)c3nc2n(Cc2ccncc2)c1=N	SMARCA2 act 9.7, proKLK7 act 45 | SMARCA2 conf 13 | VP16 Luc act inactive | KLK7 act conf inactive | EDANS-DABCYL int inactive
Cc1nn(C)c2nc(-c3cccs3)cc(C(F)(F)F)c12	none
CC1CCc2c(sc(NC(=O)/C=C/c3cccs3)c2C(=O)O)C1 (centres undefined)	none
COC(=O)c1nn(-c2ccc3c(c2)OCO3)cc1O	SMARCA2 act 9.0, proKLK7 act 13 | SMARCA2 conf 13 | VP16 Luc act 11 | KLK7 act conf inactive | EDANS-DABCYL int inactive
Cc1ccc(/C=C2\Oc3c(ccc(O)c3CN3CCN(CCO)CC3)C2=O)cc1	proKLK7 act 96.5 | KLK7 act conf 79.2 | EDANS-DABCYL int 72.8
N=c1c(C(=O)NCCN2CCOCC2)cc2c(=O)n3ccccc3nc2n1CCCN1CCOCC1	proKLK7 act 14.4 | KLK7 act conf inactive | EDANS-DABCYL int 5.0
